# Bioassay records: PubChem, The Scripps Research Institute Molecular Screening Center
# Most compounds without a hit are left out; they make up all but 4.1% or so of the library.
# DAX1 inh-1: inhibitors of human orphan nuclear receptor DAX1 (NR0B1); AID 504766; 340,000 compounds, 0.99% hits; inhibition, % at 6.75 µM; P51843; HEK293 Gal4-DAX1 luciferase reporter, luminescence;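 active = inhibition above the mean over all tested compounds plus 3 SD, cut at about 4.2% in these data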;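 also: 0% = DAX1-transfected cells with DMSO and 100% = empty-vector control cells with DMSO; inhibition shows as a rise in luminescence from relieved DAX1 repression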
# Target sequence (P51843 207-470 limits assumed): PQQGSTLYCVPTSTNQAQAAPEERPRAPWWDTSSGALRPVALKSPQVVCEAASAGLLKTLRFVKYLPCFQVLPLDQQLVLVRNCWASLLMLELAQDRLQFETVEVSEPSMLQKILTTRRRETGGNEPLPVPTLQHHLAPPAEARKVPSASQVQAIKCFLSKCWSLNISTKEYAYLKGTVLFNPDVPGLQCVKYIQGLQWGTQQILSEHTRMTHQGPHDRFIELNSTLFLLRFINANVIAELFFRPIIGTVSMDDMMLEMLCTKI
# DAX1 inh-2: DAX1 (NR0B1) inhibition, primary screen; HEK293T StAR-luciferase reporter, SF-1/DAX-1 repression relief; inhibition, % at 6.8 µM; 370,000 compounds, 1.1% hits; AID 652010;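 active = inhibition above the mean over all tested compounds plus 3 SD, cut at about 3.6% in these data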;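 also: 0% = DAX-1 cells with DMSO and 100% = cells lacking DAX-1 with DMSO; higher inhibition means more luminescence from relief of DAX-1 repression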
# ssDAF12 agonist: activates DAF-12 receptor from parasite S. stercoralis. HEK293 ssDAF-12/GRIP1 lit1-tk-luc reporter, luminescence; % of 3 µM dafachronic acid response. activation, % at 6.8 µM. 370,000 compounds, 1% hits. AID 652126;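 active = activation above the mean over all tested compounds plus 3 SD, cut at about 0.9% in these data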;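 also: 0% = DMSO-only wells and 100% = 3 µM delta7-dafachronic acid wells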
# hcDAF-12 act: H. contortus DAF-12 activation, primary screen; HEK293 hcDAF-12 lit1-tk-luc reporter, luminescence; 0% DMSO, 100% Δ7-dafachronic acid; activation, % at 6.8 µM; 370,000 compounds, 1.4% hits;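 active = activation above the mean of all tested compounds plus 3 SD, cut at about 5.5% in these data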;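 also: 100% = response to 3 µM Δ7-dafachronic acid high control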
# hgDAF-12 ag: activates the H. glycines DAF-12 receptor ligand-binding domain; HEK293 GAL4-hgDAF12 UAS-luciferase reporter, agonist luminescence; normalized to butyrate control; 370,000 compounds, 1.8% hits; activation, % at 6.8 µM; AID 687014;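 active = activation above a cutoff set at the mean of all screened compounds plus 3 SD, cut at about 10% in these data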;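 also: 0% = DMSO wells and 100% = sodium butyrate wells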
# hgDAF12 ag: confirmation of H. glycines DAF-12 agonists; shares compounds with hgDAF-12 ag; HEK293 GAL4-hgDAF12 luciferase reporter, agonist mode; percent of butyrate response; activation, % at 6.8 µM; 3,300 compounds, 80% hits; AID 743050;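 active = mean activation over triplicate wells above the hit cutoff derived from the earlier primary screen, cut at about 11% in these data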;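 also: 0% = DMSO low control and 100% = 2 mM sodium butyrate high control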
# LXRb DAF12 ctr: activates human LXR-beta, counter-screen for DAF-12 agonists. shares compounds with hgDAF-12 ag. HEK293 Gal4-LXR luciferase reporter, 24 h. 3,300 tested, under 10 active. activation, % at 6.8 µM;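 active = mean activation of the triplicate above a set limit carried over from the primary screen, none filed active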
# The depositor's hits bear a star; · = not tested or not shown.
SMILES,DAX1 inh-1,DAX1 inh-2,ssDAF12 agonist,hcDAF-12 act,hgDAF-12 ag,hgDAF12 ag,LXRb DAF12 ctr
O=C(OCC#CCSc1nnc(-c2ccc(F)cc2)o1)c1ccc(F)cc1,·,·,-1,-2,3,·,·
CN(Cc1ccccc1)S(=O)(=O)c1cccc(C(=O)OCc2ccc(C(F)(F)F)cc2)c1,·,-1,-1,1,1,·,·
COc1ccc(N=Cc2nc(-c3ccccc3)oc2OC(C)=O)cc1,0,1,-1,0,-1,·,·
O=C(COc1ccccc1Br)Nc1ccc2c(c1)OCCCO2,4,2,0,4,15*,14*,1
CN(C)CCNc1ncnc2c1ncn2[C@H]1CN(Cc2cccnc2)C[C@@H](CO)O1,·,1,-1,0,24*,-1,0
Cc1ccc(C(=O)CSc2ccccn2)cc1,3,3,0,5,15*,14*,1
Clc1ccc(-c2nnc(-c3ccccc3)o2)c(Cl)c1,1,4.0*,0,5,16*,16*,1
COc1ccccc1N1CCN(c2ccc3ccccc3n2)CC1,2,3,0,6.0*,14*,15*,1
C/C(=N\NC(=O)c1cc(C)[nH]n1)c1cccs1,2,4.5*,0,4,17*,14*,1
COc1ccc(C(=O)NNC(=O)c2ccncc2)cc1,-1,0,-1,-4,0,·,·
COc1ccc(/C=C/C2=Nc3ccccc3NC(C)(C)C2)cc1OC,3,2,1.0*,6,16*,7,0
Cc1ccc2nc(-c3ccc(N4C(=N)SC5CS(=O)(=O)CC54)cc3)sc2c1 (stereo not drawn),1,1,0,2,14*,13*,0
c1ccc2oc(-c3ccc4nc[nH]c4c3)nc2c1,2,3.8*,0,4,19*,18*,1
COC(=O)c1ccc(-c2ccc(Cl)cc2)nc1C,2,4.3*,0,5,14*,20*,1
Cc1c(C(=O)Nc2cccnc2)oc2ccc(Br)cc12,4,1,1.7*,5,14*,14*,1
CC(C)C[C@H]1COc2cc(Br)ccc2S(=O)(=O)N1Cc1cn(CCC2OCCCO2)nn1,·,1,-1,-3,-2,·,·
C#CCN1CC(N(C)CCOC(=O)c2cc3ccccc3[nH]2)CS1(=O)=O (stereo not drawn),·,-1,-1,-1,0,·,·
CC1COCC(C)N1S(=O)(=O)c1ccc2c(c1)CCN2C(=O)C1CCC1 (stereo not drawn),·,-1,-1,0,0,·,·
CC[C@@H]1/C(=C/c2ccccc2)N2C(=O)C[C@@H](c3ccccc3)N=C2N1Cc1ccc(OC)cc1OC,·,·,-2,-2,0,·,·
c1ccc2[nH]c(NCc3ccc4c(c3)OCO4)nc2c1,1,3,-1,3,14*,10,0
O=C(COC(=O)c1cc2ccccc2oc1=O)Nc1ccc(F)cc1F,0,2,0,5,17*,16*,1
CC(C)N(Cc1cn(Cc2ccccc2)nn1)S(=O)(=O)c1ccc(F)cc1Br,·,-1,-1,-3,-4,·,·
COc1ccc(NC(=O)COC(=O)c2ccc3ccccc3n2)cc1,0,1,1,3,2,·,·
Cc1cccc(/C=C/c2nc3ccccc3c(=O)[nH]2)c1,0,3.7*,0,4,18*,21*,1
CCc1ccc(NC(=O)c2cnccn2)cc1,3,3,1,3,15*,13*,1
SMILES,DAX1 inh-1,DAX1 inh-2,ssDAF12 agonist,hcDAF-12 act,hgDAF-12 ag,hgDAF12 ag,LXRb DAF12 ctr
CN1CCN(c2ccc(NC(=O)c3ccc(-c4ccccc4F)o3)cc2)CC1,2,4.4*,1.4*,5,24*,17*,1
O=C(/C=C/c1ccccc1[N+](=O)[O-])Nc1ccccc1,6.7*,4.0*,0,6,18*,16*,1
COc1ccc(N2C(=O)CCC2=O)c(OC)c1,1,1,-1,1,13*,0,0
Cc1ccc(NC(=O)c2ccc3snnc3c2)cc1,0,2,-1,2,16*,16*,0
OC(c1ccccc1)c1nc(/C=C/c2ccccc2)cs1 (stereo not drawn),·,3,-1,5,16*,11*,0
COc1ccc(-n2ncc3c(NCc4ccco4)ncnc32)cc1,4,2,-1,2,5,·,·
CC(=O)Nc1c(O)nc(SCC(=O)Nc2ccc(C(C)=O)cc2)[nH]c1=O,1,0,-1,3,14*,12*,0
CC1(C)OC(=O)C2=C(CC(CCc3ccccc3)OC2CCc2ccccc2)O1 (stereo not drawn),·,0,-1,1,2,·,·
COc1ccccc1/C=C/C=N/Nc1cccc(C(=O)O)c1,-1,3,1.6*,4,15*,22*,1
CCCC1CCC2(CCC(=O)N2CCSc2ccccc2)CC1 (stereo not drawn),·,0,-1,3,0,·,·
CC(=O)COc1ccc2cc(-c3ccccc3)c(=O)oc2c1,3,2,0,6.2*,17*,17*,1
O=C(Nc1nccs1)c1ccc(-c2ccc([N+](=O)[O-])cc2)o1,0,2,0,4,18*,12*,1
NCC12CC3CC(C1)CC(c1ccc(Br)cc1)(C3)C2,0,-1,-1,-2,0,·,·
O=C(Nc1ncc([N+](=O)[O-])s1)c1cccc([N+](=O)[O-])c1,4.6*,1,0,5.9*,14*,9,1
COCCNC(=O)c1cc(-c2cccs2)on1,4,1,0,1,37*,28*,0
O=C1COc2ccccc2C(c2nc3ccccc3[nH]2)N1Cc1ccccc1 (stereo not drawn),·,-2,0,1,1,·,·
O=C(NN=Cc1c[nH]c2ccccc12)NN=Cc1c[nH]c2ccccc12,-1,0,1,2,-2,·,·
O=C(NN=Cc1ccccc1Cl)c1cccc2ccccc12,2,0,0,1,1,·,·
O=C(Nc1nccs1)c1ccc(Br)cc1,3,1,0,5,9,·,·
Cc1nc(N)sc1C(=O)N/N=C/c1ccccc1[N+](=O)[O-],·,2,-1,2,14*,10,0
